GPR151 activ – activators of human GPR151; 1% of 650,000 active; PathHunter beta-arrestin GPR151 cells, luminescence; activation, % at 11.2 µM; in the data active means activation above about 4.9%;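 further: 0% = median of compound wells and 100% = cells with positive control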
Target sequence (Q8TDV0 whole entry, looked up): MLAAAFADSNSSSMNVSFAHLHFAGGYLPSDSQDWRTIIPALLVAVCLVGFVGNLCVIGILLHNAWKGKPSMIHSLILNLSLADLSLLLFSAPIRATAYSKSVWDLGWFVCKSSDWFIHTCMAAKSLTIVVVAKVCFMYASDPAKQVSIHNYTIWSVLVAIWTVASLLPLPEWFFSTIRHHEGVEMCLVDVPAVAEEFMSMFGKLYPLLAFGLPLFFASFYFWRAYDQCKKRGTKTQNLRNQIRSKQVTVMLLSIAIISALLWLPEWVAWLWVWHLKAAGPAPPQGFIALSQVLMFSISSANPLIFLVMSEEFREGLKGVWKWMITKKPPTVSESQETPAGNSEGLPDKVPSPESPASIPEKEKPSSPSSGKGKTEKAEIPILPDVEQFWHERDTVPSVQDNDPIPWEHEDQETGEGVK
TEAD-YAP block – TEAD-YAP interaction inhibition. HEK-TIYL cells, TEAD-Gal4/YAP UAS-luciferase luminescence. inhibition, % at 9.12 µM. 1.4% of 640,000 active; in the data active means inhibition above about 32%;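 further: 0% = median of test compound wells and 100% = reference inhibitor wells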
MITF inh – human MITF inhibition, primary screen; AID 1259374; 0.91% of 650,000 active; AlphaScreen MITF homodimerization, bead proximity signal; inhibition, % at 2.6 µM; O75030; in the data active means inhibition above about 50%;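 further: 0% = vehicle wells with protein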
FBW7 activator – human FBW7 E3 ligase activation, primary screen; normalized activity (activation), % at 26.1 µM; AID 1259310; AlphaScreen FBW7–phospho-cyclin E peptide binding, activator screen; 0.13% of 650,000 active; in the data active means normalized activity above about 1.9%;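 further: purified mutant Fbw7 with reduced substrate affinity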
An asterisk follows results filed as active. Shown are actives, neighbours in structure and some others; about 3.5% of the full set was active somewhere.

SMILES	GPR151 activ	TEAD-YAP block	MITF inh	FBW7 activator
N#Cc1cc2cc3c(cc2nc1NCCCNS(=O)(=O)c1ccccc1F)OCO3	-1	-2	-9	0
C/C(=N\NC(=O)c1nnn(-c2nonc2N)c1-c1ccccc1)c1ccc(O)cc1O	2	43*	-2	0
O=C(NC1CCCCC1)c1cccc(N2CCCC2=O)c1	0	14	3	0
Cc1ccc(C2=NN=C(NC(=O)CSc3nnc(C)s3)SC2)cc1	-1	55*	13	0
CC(Nc1ncnc(N)c1[N+](=O)[O-])c1ccccc1 (stereo not drawn)	1	-5	-1	0
Cc1ccc(NC(=O)COc2ccccc2)c(N)c1	0	-45	11	0
CNC(=O)c1ccsc1NC(=O)Cc1ccc(OC)c(C)c1	-1	-6	-6	0
CC(C)NC(=O)c1ccc(-c2cccc([N+](=O)[O-])c2)o1	1	-81	-8	0
Cc1sc(C2C(C#N)=C(N)OC3=C2C(=O)CCC3)cc1Br (stereo not drawn)	-1	0	-2	0
COc1ccc(-n2ncc3c(Nc4ccc(OC)c(Cl)c4)ncnc32)cc1	0	54*	-17	0
OC[C@H]1O[C@@H](n2cnc3c(NCc4ccco4)ncnc32)[C@H](O)[C@@H]1O	1	74*	0	0
O=C(NCC1Cc2c(F)ccc(-c3ccc(C(=O)C4CC4)cc3)c2O1)c1cnsn1 (stereo not drawn)	-1	56*	-10	0
COc1ccccc1N1CCN(C2CCCN(Cc3ccncc3)C2)CC1 (stereo not drawn)	0	7	6	0
CCOc1ccc(C(=O)NC(=S)Nc2ccccc2C(=O)OC)cc1[N+](=O)[O-]	2	0	-6	0
Cc1nn(C(=O)c2cccs2)c(N)c1-c1ccccc1	1	-69	6	0
Cc1nn2c(NCCO)c3c(nc2c1-c1ccc(F)cc1)CCC3	-1	0	4	0
O=C(Nc1ncc([N+](=O)[O-])s1)c1ccc(Br)cc1	-8	65*	0	0
c1ccc(C2=NNC(=NC3CC3)SC2)cc1	-10	80*	-7	0
Cc1cc(C(=O)COC(=O)c2cccnc2Cl)c(C)n1CC1CCCO1 (stereo not drawn)	-7	66*	13	0
CCN1/C(=C/c2ccc3cc(C)ccc3[n+]2CC)Sc2c(C)cc(C)cc21	0	73*	5	0
CC(=O)NC(c1ccc(Cl)cc1)c1ccc2cccnc2c1O (stereo not drawn)	2	90*	19	-2
COC(=O)c1ccc(C)c(NS(=O)(=O)c2ccc3c(c2)OCCO3)c1	1	57*	3	0
OCCNc1nc(Nc2ccc(C(F)(F)F)cc2)nc2c1ncn2-c1ccsc1	1	15	-18	0
O=C(CSc1nsc(SCC(=O)Nc2cccc(Cl)c2)n1)Nc1cccc(Cl)c1	2	5	-6	0
CCOC(=O)c1[nH]c(C)c(C(=O)Nc2ccccc2C)c1C	-1	44*	-5	0
SMILES	GPR151 activ	TEAD-YAP block	MITF inh	FBW7 activator
Cc1ccc([N+](=O)[O-])cc1Nc1nc(=O)c2cccnc2s1	0	-9	13	0
Cc1cccc(NC(c2cccc(F)c2)c2ccc3cccnc3c2O)n1 (stereo not drawn)	-1	40*	5	0
O=C(O)Cc1ccc(NC(=O)c2ccco2)cc1	0	11	12	0
CCc1ccc(C(=O)/C=C/Nc2ccccc2O)cc1	-4	39*	2	0
COc1ccccc1N1C(=O)c2ccc(C(=O)COC(=O)c3ccccc3)cc2C1=O	0	-15	-26	0
O=c1[nH]c(N/N=C/c2ccc(O)cc2O)nnc1Cc1ccccc1	-1	8	104*	0
O=C1C(C=NCc2cccnc2)=C(O)c2ccccc21	0	38*	5	0
Cc1ccc(C)c(NC(=O)CN(C)C(=O)CCl)c1	-1	73*	-1	0
CSc1ccc(S(=O)(=O)N2CCN(Cc3ccccc3)CC2)cc1	-2	-4	20	1
Cc1c(C(=O)Nc2ccccc2F)sc2ncnc(N3CCN(c4ccccc4)CC3)c12	0	-13	17	1.9*
CCOC(=O)C1CCN(c2c(NCc3ccc(Cl)cc3)c(=O)c2=O)CC1	-1	67*	1	0
COC(=O)c1ccccc1NC(=O)CSc1nnnn1-c1ccc(Cl)c(C(=O)O)c1	0	5	12	0
CC(C)(C)c1nn2cnnc2n(/N=C/c2ccc(Cl)cc2Cl)c1=O	-1	-5	-1	0
CN(C)c1ccc(-c2nc(-c3ccccc3)c(-c3cccs3)[nH]2)cc1	-1	1	-9	0
COc1ccccc1CNC(=O)C(=O)Nc1c(C)cccc1C	-2	2	8	0
Cc1cc(C(=O)CSc2nnc3ccccn23)c(C)n1-c1ccc(Br)cc1	-1	-68	1	0
O=S(=O)(c1ccc(Cl)cc1)N1CCN(Cc2ccc(O)c3ncccc23)CC1	2	66*	4	-1
c1ccc(-n2cnc3c(Nc4ccc5c(c4)OCO5)nc(Nc4ccc5ncccc5c4)nc32)cc1	0	12	-6	7.1*
C(=N\Nc1ccc2ccccc2n1)/c1cccnc1	-6	75*	3	0
COC(=O)c1ccc(C)c(NS(=O)(=O)c2ccc3ccccc3c2)c1	1	53*	-3	0
Cc1cc(C(=O)COC(=O)c2ccccc2Br)c(C)n1CC1CCCO1 (stereo not drawn)	-6	92*	0	0
CCCC(=O)Nc1c(CC)c(CCC)nc2ccccc12	1	3	5	0
COc1c(O)ccc(/C=N/NC(=O)COc2c(C)ccc(C)c2C)c1[N+](=O)[O-]	0	54*	7	0
c1ccc(-n2cnc3c(NC4CC4)nc(N4CCN(c5ccccn5)CC4)nc32)cc1	-1	37*	16	0
NC(=O)c1ccccc1NC(=O)Cc1cccs1	0	3	2	0
CCSc1nnc(NC(=O)CSc2nncn2C)s1	0	1	-10	0
CCC(=O)Oc1ccc(C(=O)Nc2ccc(C)cc2Br)cc1	0	50*	-2	0
Nc1[nH]c(=O)[nH]c(=O)c1C(c1ccccc1)c1c(N)[nH]c(=O)[nH]c1=O	0	2	-4	0
COC(=O)CCCCCNC(=O)COc1ccc(Cl)cc1Cl	-1	69*	14	1

Screening data: PubChem, The Scripps Research Institute Molecular Screening Center
